The record followed here is PubChem BioAssay AID1851 (National Center for Advancing Translational Sciences (NCATS), 2009).

Among all 16,000 compounds or so, about 5,800 (36%) were called active. Not shown: some 23% with an inconclusive outcome. This is one part of the list. Unmarked numbers belong to inactive results. Calls follow the shape of the dose curve; as a rule, active = well fitted curve in the direction sought with a large enough effect; inconclusive = small, poorly fitted or top-dose-only effect, or effect the other way; inactive = no such curve, though single readings can be large or run the other way.
% is scaled to controls: 0 for no effect and ±100 for the full control effect.

For the assay, the target named is Cytochrome P450 2C19 (Homo sapiens) (UniProt P33261). Description: Cytochrome panel assay with activity outcomes. The note with it: recombinant CYP, pro-luciferin dealkylation, luminescence, p450-cyp2c19; series mostly up to 57.1 µM; activity, negative = inhibition: at the top concentration.
Chain of Cytochrome P450 2C19 (Homo sapiens) (P33261 whole entry, looked up): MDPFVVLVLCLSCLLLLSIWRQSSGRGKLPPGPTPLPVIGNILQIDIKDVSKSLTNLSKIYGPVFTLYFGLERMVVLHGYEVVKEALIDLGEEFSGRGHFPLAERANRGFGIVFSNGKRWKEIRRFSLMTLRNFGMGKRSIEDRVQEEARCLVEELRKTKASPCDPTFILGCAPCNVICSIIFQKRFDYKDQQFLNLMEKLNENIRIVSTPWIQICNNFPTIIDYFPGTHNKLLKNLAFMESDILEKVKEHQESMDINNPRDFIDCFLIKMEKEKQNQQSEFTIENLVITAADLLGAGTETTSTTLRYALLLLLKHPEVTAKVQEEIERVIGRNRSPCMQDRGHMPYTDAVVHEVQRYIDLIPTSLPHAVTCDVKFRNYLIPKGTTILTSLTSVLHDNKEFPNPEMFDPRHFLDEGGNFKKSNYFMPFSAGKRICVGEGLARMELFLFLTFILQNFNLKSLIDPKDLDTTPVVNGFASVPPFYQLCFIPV
Take `COc1ccccc1CNc1ncncc1-c1cccc(C#N)c1`: the AC50 was 3.16 µM (active).
On the same count and under the same terms, the value for `COc1ccc(C(=O)NC(CO)c2nnc(SCc3ccc(Cl)c(Cl)c3)n2C)cc1` (stereo not given) was 15.8 µM (active).
Still for that read-out and setting: the value for `O=C(/C=C/c1ccccc1)N1CCN(Cc2nc3ccccc3c(=O)[nH]2)CC1` was 22.4 µM (active); that for `CC(C)CNC(=O)c1ccc(COc2ccc(Cl)cc2Cl)o1` was 10 µM (active).
Regarding `CCOc1ccc(C(CC(=O)O)NC(=O)COc2ccccc2)cc1` (stereo not given), the “activity, negative = inhibition” value is -6.04%.
Same read-out and setting: in the case of `C/C(CCN1CCc2nc(-c3ccccc3)c(-c3ccccc3)cc2C1)=N\O[C@@H](C)CN1CCCc2nc(C)c(C)cc21` it was -28.4% [at 11.4 µM].
Same read-out and setting: in the case of `COC(=O)COc1ccsc1C(=O)OC` it was -18.3%.
Same read-out and setting: the value for `CN(C)Cc1ccccc1-c1nc(N2CCOCC2)c2ccccc2n1` was 30.7%.
In the case of `N#Cc1cccc(-c2cc(NCc3cccs3)ncn2)c1`, the AC50 is 10 µM (active).
For `Cc1ccc(N=Cc2cc(C)n(C3CCCC3)c2C)cc1`, the AC50 was 17.8 µM (active).
With `Cc1ccc(-c2cc(C(=O)NN=C3CCCC3)c3ccccc3n2)cc1`, the AC50 was 28.2 µM (active).
With `Nc1ccc(Sc2cnn(-c3ccccc3)c(=O)c2Cl)cc1`, the half-maximal activity concentration (AC50) is 0.1 µM (active).
As for `c1ccc(CCN2CCN=C2Cc2ccccc2)cc1`, the activity, negative = inhibition was 7.77% [at 11.4 µM].
Same read-out and setting: the value for `Cn1c(=O)n(CCC(=O)O)c2ccccc21` was 4.21%.
Take `c1ccc2c(N3CCOCC3)nc(-c3ccoc3)nc2c1`: the “activity, negative = inhibition” value is -11.5%.
Take `CC(C)CN=C(N)N=C(N)N`: the activity, negative = inhibition was -8.28% [at 11.4 µM].
Still for that read-out and setting: the value for `COC(=O)CC1C(=O)NCCN1C(=O)Nc1ccc(Cl)cc1` (stereo not given) was -28.1%.
Turning to `CCOC(=O)C(=CNc1ncccc1C)C(=O)OCC`, the AC50 was 0.891 µM (active).
For `Cc1ccc(N=C/C(C(=O)C(F)(F)F)=C(\O)c2cccs2)cc1`, the AC50 is 3.16 µM (active).
For the molecule `NCCCCCCCCCCN`, the “activity, negative = inhibition” value is -14.1%.
With `Cc1ccccc1OCC(=O)Nc1ccc(N2CCN(C(=O)C(C)C)CC2)c(Cl)c1`, the AC50 is 8.91 µM (active).
On the same count and under the same terms, the value for `COc1ccccc1C(=O)NC(=S)N1CCCc2ccccc21` was 2 µM (active).
As to `COc1ccc2nc(SCC(=O)Nc3ccc4c(c3)OCCO4)[nH]c2c1`, the AC50 is 10 µM (active).
Same read-out and setting: in the case of `O=[N+]([O-])c1ccc(C2CCCC/C2=N\OCc2cccc(F)c2)c([N+](=O)[O-])c1` (stereo not given) it was 7.08 µM (active).
For the molecule `C=CC(C)(C)c1[nH]c2ccccc2c1C1=C(O)C(=O)C(c2c[nH]c3c(CC=C(C)C)cccc23)=C(O)C1=O`, the AC50 is 1.26 µM (active).
As for `C[C@H](NC(=O)Cn1cncn1)c1ccccc1`, the “activity, negative = inhibition” value was -19.3%.
The same measure, in the same setting: in the case of `CN1CCN(c2ncc3ncc(=O)n(Cc4ccc(F)cc4)c3n2)CC1` it was -39.4%.
Take `O=S1(=O)CCN(c2ccccc2CC(c2c[nH]c3ccccc23)c2c[nH]c3ccccc23)CC1`: the AC50 was 3.16 µM (active).
As for `COc1ccccc1N1CCN(CCn2c(=O)[nH]c3c([nH]c4ccccc43)c2=O)CC1`, the “activity, negative = inhibition” value was -6.76%.
`O=C(CSc1nnc(CNc2ccc(F)cc2)o1)N1c2ccccc2Sc2ccccc21`: the AC50 is 2.82 µM (active).
On the same count and under the same terms, in the case of `O=[N+]([O-])c1c(NCCO)cc(Sc2nc3ccccc3s2)c2nonc12` it was 2.51 µM (active); in that of `Cc1ccc(NC(=O)c2cc([N+](=O)[O-])ccc2NCc2cccnc2)cc1Cl`, 0.0794 µM (active); in that of `Cc1cc(C)c(C#N)c(SCc2cc3c(cc2Cl)OCO3)n1`, 6.31 µM (active).
In the case of `O=C(c1ccncc1)N1CCC2(CCN(Cc3nccs3)CC2)CC1`, the “activity, negative = inhibition” value is 6.61%.
On to `Cc1oc(-c2cccc(Cl)c2)[n+]([O-])c1C`, for which the “activity, negative = inhibition” value was -28.5%.
The same measure, in the same setting: in the case of `NC(N)=NNC(=O)C(=O)O` it was 28.3% [at 11.4 µM].
Same read-out and setting: in the case of `CCCCc1ccc2nc(NC(=O)OC)[nH]c2c1` it was -17.4% [at 25.6 µM].
With `CCOc1ccc(NC(=O)c2oc3ccccc3c2NC(=O)CC)cc1`, the AC50 was 2.24 µM (active).
Same read-out and setting: the value for `CCOc1cc(/C=N/O)cc(Cl)c1OC` was 20 µM (active).
On to `Cc1ccc(Oc2ncc(CN3CCOCC3)s2)cc1`, for which the AC50 is 1.78 µM (active).
Regarding `CC(C)c1cccc2nc3c(c([Si](C)(C)C)c12)Cn1c-3cccc1=O`, the “activity, negative = inhibition” value was -80.6%.
Still for that read-out and setting: the value for `COCCNC(=O)CCn1nc(-c2ccc(Cl)cc2)ccc1=O` was 3.18%.
For `O=C(N/N=C/c1ccc(F)cc1)c1ccc(Br)cc1`, the “activity, negative = inhibition” value was -28.4%.
The same measure, in the same setting: the value for `COc1cccc(Cn2c(=O)c(-c3cccs3)nc3cnc(OCc4ccccc4)nc32)c1` was -11.8%; that for `CCOC(=O)c1[nH]c2cc3c(cc2c1NC(=O)CN1CCC2(CC1)OCCO2)OCO3` was -16.2%.
Regarding `CCS(=O)(=O)Nc1ccc(C2=NN(C(=O)c3ccco3)C(c3ccc(C)cc3)C2)cc1` (stereo not given), the AC50 is 11.2 µM (active).
The same measure, in the same setting: the value for `Cc1c(Br)cc(C(=O)NC2CCCCC2)c(C)c1C` was 14.1 µM (active).
Turning to `N#Cc1cccc(-c2nc(Nc3ccccc3)c3ccccc3n2)c1`, the “activity, negative = inhibition” value was 15.4%.
The same measure, in the same setting: in the case of `O=S(=O)(C[C@H](O)C(Cl)(Cl)Cl)NNc1ccccc1` it was -25.2% [at 11.4 µM].
For `O=C(Cc1ccccc1)NC1CCN(S(=O)(=O)c2ccc(C(=O)O)cc2)CC1`, the “activity, negative = inhibition” value was -16.9%.
Consider `COCCN(C(=O)c1ccco1)c1nnc(-c2ccc(OC)cc2)s1`, for which the AC50 was 15.8 µM (active).
`CN1CCN(c2ncc3nc(-c4cccs4)c(=O)n(CCc4ccccc4)c3n2)CC1`: the “activity, negative = inhibition” value was -23.1%.
Turning to `CN(C)c1ncc2nc(-c3cccc(C#N)c3)c(=O)n(CCC#N)c2n1`, the “activity, negative = inhibition” value is 2.53%.
Regarding `CC(=O)N1CCC2(CC1)CN(c1ccccn1)C2`, the “activity, negative = inhibition” value was 9.66%.
In the case of `COc1cccc(Nc2ncc3nc(-c4ccccc4)c(=O)n(Cc4cccs4)c3n2)c1`, the “activity, negative = inhibition” value is -21%.
Same read-out and setting: the value for `COC(=O)[C@@H]1[C@@H]2C[C@H]3c4[nH]c5ccccc5c4CCN3C[C@@H]2CC[C@@H]1OS(=O)(=O)O` was -2.78% [at 11.4 µM].
Regarding `COc1ccc(OCCNS(=O)(=O)c2ccc3oc4ccccc4c3c2)cc1`, the AC50 is 2.24 µM (active).
On the same count and under the same terms, the value for `CCOC(=O)C1=C(c2ccccc2)N=c2s/c(=C\c3cccc(O)c3)c(=O)n2C1c1cccs1` (stereo not given) was 10 µM (active); that for `Cc1ccc(-c2nn(-c3ccccc3)cc2CSC(=N)N)cc1` was 8.91 µM (active).
The same measure, in the same setting: the value for `OCCN1CCN(C(=S)c2ccc(Br)cc2)CC1` was 4.47 µM (active).
Consider `O=C(c1cccs1)n1nc(-c2ccc(Cl)cc2)nc1NCc1ccco1`, for which the AC50 is 14.1 µM (active).
The same measure, in the same setting: the value for `OC1(c2ccc(OC(F)F)cc2)CSC(=Nc2cccnc2)N1C1CC1` (stereo not given) was 0.0794 µM (active).
For `C=CC(=O)NC(C)(C)Cc1ccccc1`, the AC50 is 14.1 µM (active).
Consider `Cc1ccccc1-c1nc(NC2CCNCC2)c2ccccc2n1`, for which the “activity, negative = inhibition” value is -11.2%.
`CC(C)NC(=O)N1CC[C@@]2(CCCN(C(=O)c3cc(C(F)(F)F)cc(C(F)(F)F)c3)C2)C1`: the “activity, negative = inhibition” value was 30.6%.

As usually defined, the AC50 is the midpoint of the concentration-response curve, whichever way the signal moves.
